Inconclusive results are not listed. Entries that show only a call come without a potency. Active and inactive are the calls of the source. Calls come from the whole dose curve; as a rule, active = well fitted cell-killing curve with a large enough effect in the repeat runs; inconclusive = weak or mixed curves, or effect the other way; inactive = flat fitted curve, though single readings scatter.
assay: qHTS RealTime-Glo MT Cell Viability Assay in HEK293 cells - 8 hour (AID 1224887); conditions: RealTime-Glo luminescence; series mostly up to 76.8 µM; note: nearly all actives have a fitted effect of over 50% in size
From the text: U.S. Tox21 Program National Center for Advancing Translational Sciences [NCATS] NIH Chemical Genomics Center [NCGC] U.S. Environmental Protection Agency [EPA] National Institutes of Environmental Health Sciences [NIEHS] National Toxicology Program [NTP] U.S. Food and Drug Administration [FDA] Tox21 Assay Overview: Measure of cell viability is critical in the cell-base assay. Analysis of cell viability is necessary for the characterization of cell responses to cytotoxic drugs and environmental stress. A RealTime-Glo MT Cell Viability Assay to monitor cell viability in real time of continues cell culture during 40 hours of compound treatment was used to screen Tox21 10K library compounds in Hek293 cells. The RealTime-Glo MT Cell Viability Assay is a nonlytic, homogeneous, bioluminescent method to measure cell viability in real time using a simple, plate-based method. The assay involves adding NanoLuc luciferase and a cell-permeant prosubstrate to cells in culture. Viable cells reduce the proprietary prosubstrate to generate a substrate for NanoLuc luciferase. This substrate diffuses from cells into the surrounding culture medium, where it is rapidly used by the NanoLuc Enzyme to produce a luminescent signal. The signal correlates with the number of viable cells, making the assay well suited for cytotoxicity studies.
Tox21 Assay Protocol Summary: The mixture of Hek293 cell suspension and reagents were dispensed at 600cells/6 ul/well in 1536-well tissue culture treated black solid bottom plates using a Multidrop dispenser. After the assay plates were incubated at a 37 C/5% CO2 incubator for 5 hours, 23 nL of compounds dissolved in DMSO, positive and negative controls was transferred to the assay plate by a pintool work station. The plates were incubated at 37 C for 40 hours. The luminescence intensity were measured at 0h, 8h, 16h, 24h, 32h and 40h time points using ViewLux plate reader during compound treatment.
Potency is the fitted concentration of half-maximal effect.

Row | Compound | Potency
1 | O=C1OC[C@H](Cc2cccc(O)c2)[C@H]1Cc1cccc(O)c1 | inactive
2 | Cc1ccc2c(c1)CCCN2 | inactive
3 | O=C(O)CCC(=O)c1ccc(-c2ccccc2)cc1 | inactive
4 | Nc1c(Cl)cc(Cl)cc1[N+](=O)[O-] | inactive
5 | CC[C@H]1OC(=O)[C@H](C)[C@@H](O[C@H]2C[C@@](C)(OC)[C@@H](O)[C@H](C)O2)[C@H](C)[C@@H](O[C@@H]2O[C@H](C)C[C@H](N(C)C)[C@H]2O)[C@](C)(O)C[C@@H](C)CN(C)[C@H](C)[C@@H](O)[C@]1(C)O | inactive
6 | O=S(=O)(Cl)c1c(Cl)cccc1Cl | inactive
7 | C=C(C)c1ccccc1 | inactive
8 | C/C(C=O)=C\c1ccccc1 | inactive
9 | CCN(CC)CCOC(=O)C(c1ccccc1)c1ccccc1 | inactive
10 | CC(C)(O)CCc1ccccc1 | inactive
11 | Cc1ccc2c(c1[N+](=O)[O-])C(=O)c1ccccc1C2=O | inactive
12 | Cc1ccc2nc(N)[nH]c(=O)c2c1Sc1ccncc1 | inactive
13 | CCC(CO)(CO)CO | inactive
14 | CCOCCC(=O)OCC | inactive
15 | O=C1[C@@H]2[C@H]3CC[C@H](C3)[C@@H]2C(=O)N1CCCCN1CCN(c2ncccn2)CC1 | inactive
16 | Nc1nc(-c2ccc([N+](=O)[O-])cc2)cs1 | inactive
17 | CC(=O)OCC1=C(C(=O)O)N2C(=O)[C@@H](NC(=O)CSc3ccncc3)[C@H]2SC1 | inactive
18 | CC1C(C)(C)C2=C(C(=O)CCC2)C1(C)C (stereo not given) | inactive
19 | COc1cc(NS(=O)(=O)c2ccc(N)cc2)nc(C)n1 | inactive
20 | CC[C@H]1OC(=O)[C@H](C)[C@@H](O[C@H]2C[C@@](C)(OC)[C@@H](O)[C@H](C)O2)[C@H](C)[C@@H](O[C@@H]2O[C@H](C)C[C@H](N(C)C)[C@H]2O)[C@](C)(O)C[C@@H](C)/C(=N\OCOCCOC)[C@H](C)[C@@H](O)[C@]1(C)O | inactive

Row | Compound | Potency
21 | CC(=O)OCCC1CCCCC1 | inactive
22 | ClC1=C(Cl)C1(Cl)Cl | inactive
23 | CC/C=C\C/C=C\C/C=C\CCCCCCCC(=O)OCC | inactive
24 | CC(=O)OC(C)C[N+](C)(C)C (stereo not given) | inactive
25 | CC(C)N(C)C | inactive
26 | C=CCOC(=O)COCCC(C)C | inactive
27 | CCN(CC)CCNC(=O)c1cc(Cl)c(N)cc1OC | inactive
28 | BrC(Br)C(Br)Br | inactive
29 | CC(=O)Oc1cccc(O)c1 | inactive
30 | CC(C)c1ccc(C#N)cc1 | inactive
31 | O=C1CC[C@@H](C(=O)O)N1 | inactive
32 | CCCCCCC(O)CCCCCCCCCCC(=O)OC (stereo not given) | inactive
33 | Cc1cccc2sc(N)nc12 | inactive
34 | O=C(O)CO | inactive
35 | O=[N+]([O-])c1ccc2ncccc2c1 | inactive
36 | COC1CCC=CO1 (stereo not given) | inactive
37 | CNS(=O)(=O)c1cc(C(=O)N2CCC(CCN3C4CCC3CC(n3c(C)nc5ccccc53)C4)(c3cccc(F)c3)CC2)c(Cl)cc1F (stereo not given) | 3.89 µM (active)
38 | CCSC(=O)N(CC)CC | inactive
39 | CC1=C2[C@@H]([C@H](C)CC[C@H]2/C=C(\C)C(=O)O)[C@H](O)C1 | inactive
40 | CC(C)C(=O)OCCOc1ccccc1 | inactive

— PubChem BioAssay (Tox21)
